Tests used:
[1] = target: Bromodomain-containing protein 4 (Homo sapiens) (UniProt O60885); details: Compound concentration 10.0 uM, Protein concentration 2.0 uM
[2] = target: T1, Transcription intermediary factor 1-alpha (Homo sapiens) (UniProt O15164); details: Compound concentration 10.0 uM, Protein concentration 2.0 uM
T1 sequence (whole entry): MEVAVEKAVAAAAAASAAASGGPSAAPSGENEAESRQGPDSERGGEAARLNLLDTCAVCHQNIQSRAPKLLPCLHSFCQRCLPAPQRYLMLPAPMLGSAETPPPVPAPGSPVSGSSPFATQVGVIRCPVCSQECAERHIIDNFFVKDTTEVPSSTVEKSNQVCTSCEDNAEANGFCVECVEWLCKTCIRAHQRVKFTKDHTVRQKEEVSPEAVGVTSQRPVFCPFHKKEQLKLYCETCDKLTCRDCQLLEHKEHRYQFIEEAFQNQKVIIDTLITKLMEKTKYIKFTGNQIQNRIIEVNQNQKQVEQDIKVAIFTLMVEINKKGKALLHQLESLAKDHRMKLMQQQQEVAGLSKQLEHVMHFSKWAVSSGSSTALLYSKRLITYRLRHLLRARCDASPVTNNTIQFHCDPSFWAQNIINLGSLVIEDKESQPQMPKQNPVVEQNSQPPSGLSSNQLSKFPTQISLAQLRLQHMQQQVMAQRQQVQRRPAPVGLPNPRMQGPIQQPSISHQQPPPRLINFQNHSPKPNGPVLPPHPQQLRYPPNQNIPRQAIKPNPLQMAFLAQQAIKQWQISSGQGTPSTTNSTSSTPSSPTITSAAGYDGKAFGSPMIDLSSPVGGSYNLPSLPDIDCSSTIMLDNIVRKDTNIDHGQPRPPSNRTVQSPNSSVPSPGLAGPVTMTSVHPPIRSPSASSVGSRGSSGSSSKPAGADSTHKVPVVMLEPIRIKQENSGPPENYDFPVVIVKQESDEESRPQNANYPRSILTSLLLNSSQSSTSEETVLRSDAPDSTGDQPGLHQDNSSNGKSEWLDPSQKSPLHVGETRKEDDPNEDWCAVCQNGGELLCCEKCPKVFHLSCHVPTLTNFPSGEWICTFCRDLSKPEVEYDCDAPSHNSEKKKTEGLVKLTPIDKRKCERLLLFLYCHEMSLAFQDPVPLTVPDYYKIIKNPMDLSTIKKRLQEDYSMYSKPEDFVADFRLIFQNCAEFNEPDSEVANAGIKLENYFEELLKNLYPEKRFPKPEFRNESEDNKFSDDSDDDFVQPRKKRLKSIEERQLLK

CC(=O)c1cc(-c2cc(C(=O)NC3CC3)ccc2C)c2ncccn12
ΔTm [1]: 0.28 °C | ΔTm [2]: 0.37 °C
